From PMC7862700, “An all-to-all approach to the identification of sequence-specific readers for epigenetic DNA modifications on cytosine” come the findings set out here.

Common to all, as to experiment: DAPPL (digital affinity profiling via proximity ligation, sequencing); 10 mM Tris-HCl pH 7.5, 50 mM NaCl, 1 mM DTT, 4% glycerol, room temperature, 30 min; GST-TFs on glutathione beads, 16-mer random dsDNA library, 0.1% formaldehyde crosslink after washing; high values mean tight binding
One experiment has as its target T1, FLI1 (Homo sapiens, UniProt Q01543 1-452).
T1 sequence: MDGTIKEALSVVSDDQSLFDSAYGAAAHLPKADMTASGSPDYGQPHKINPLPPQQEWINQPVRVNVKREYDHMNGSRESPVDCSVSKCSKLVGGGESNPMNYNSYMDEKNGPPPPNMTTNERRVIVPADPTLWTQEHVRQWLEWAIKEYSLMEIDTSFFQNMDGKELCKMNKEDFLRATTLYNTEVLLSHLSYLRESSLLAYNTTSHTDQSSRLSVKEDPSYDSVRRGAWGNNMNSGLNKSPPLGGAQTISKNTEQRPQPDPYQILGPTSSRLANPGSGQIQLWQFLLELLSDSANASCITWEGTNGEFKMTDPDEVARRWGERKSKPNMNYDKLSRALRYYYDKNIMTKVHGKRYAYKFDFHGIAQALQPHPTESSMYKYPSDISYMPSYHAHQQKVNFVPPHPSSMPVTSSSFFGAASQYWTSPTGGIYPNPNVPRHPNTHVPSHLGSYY
To be noted: protein: recombinant; tags: N-terminal GST; dsDNA, one strand shown. The procedure, abridged: (§1)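 Binding signal is each hexamer's read frequency for a factor divided by its frequency in the tag-only sample. The factors were GST-fused human transcription factors from yeast, captured on glutathione beads, DNA-barcoded and pooled with that sample. Pools were incubated with 200 nmole of a random double-stranded 16-mer DNA library in Tris/NaCl/DTT/glycerol buffer at room temperature for 30 min, then washed, crosslinked with 0.1% formaldehyde, proximity-ligated with BsaI/T4 ligase (1 h, 37 °C), PCR-amplified and sequenced on an Illumina NextSeq500.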

A further experiment concerns the target T2, ELK1 (Homo sapiens, UniProt P19419 1-428).
T2 sequence: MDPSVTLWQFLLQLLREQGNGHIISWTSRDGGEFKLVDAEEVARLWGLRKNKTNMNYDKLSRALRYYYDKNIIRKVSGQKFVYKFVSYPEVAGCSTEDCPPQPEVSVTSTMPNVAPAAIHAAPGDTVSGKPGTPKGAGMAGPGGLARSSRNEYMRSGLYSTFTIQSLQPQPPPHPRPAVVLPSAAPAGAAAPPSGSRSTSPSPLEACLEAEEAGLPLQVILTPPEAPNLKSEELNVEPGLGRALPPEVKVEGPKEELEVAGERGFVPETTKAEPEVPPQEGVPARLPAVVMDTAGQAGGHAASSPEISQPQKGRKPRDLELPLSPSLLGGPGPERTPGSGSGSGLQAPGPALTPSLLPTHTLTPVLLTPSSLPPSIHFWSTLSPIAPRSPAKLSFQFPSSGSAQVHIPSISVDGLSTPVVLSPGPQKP
To be noted: protein: recombinant; tags: N-terminal GST; dsDNA, one strand shown. The procedure, abridged:
as §1

The next experiment has as its target T3, GABPA (Homo sapiens, UniProt Q06546 1-454).
T3 sequence: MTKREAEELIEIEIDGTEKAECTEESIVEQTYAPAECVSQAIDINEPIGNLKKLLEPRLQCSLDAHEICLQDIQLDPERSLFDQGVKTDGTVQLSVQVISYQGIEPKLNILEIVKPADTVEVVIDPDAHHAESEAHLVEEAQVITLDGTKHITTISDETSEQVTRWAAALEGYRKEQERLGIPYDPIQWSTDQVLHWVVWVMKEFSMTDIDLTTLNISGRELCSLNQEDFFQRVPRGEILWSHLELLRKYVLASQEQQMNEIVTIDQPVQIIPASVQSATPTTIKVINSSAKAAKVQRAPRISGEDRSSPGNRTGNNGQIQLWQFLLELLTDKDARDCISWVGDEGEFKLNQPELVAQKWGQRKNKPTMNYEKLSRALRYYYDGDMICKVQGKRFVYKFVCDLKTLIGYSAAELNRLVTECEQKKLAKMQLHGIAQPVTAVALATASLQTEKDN
To be noted: protein: recombinant; tags: N-terminal GST; dsDNA, one strand shown. The procedure, abridged: as §1

Another experiment addresses T4, ERG (Homo sapiens, UniProt P11308 1-479).
T4 sequence: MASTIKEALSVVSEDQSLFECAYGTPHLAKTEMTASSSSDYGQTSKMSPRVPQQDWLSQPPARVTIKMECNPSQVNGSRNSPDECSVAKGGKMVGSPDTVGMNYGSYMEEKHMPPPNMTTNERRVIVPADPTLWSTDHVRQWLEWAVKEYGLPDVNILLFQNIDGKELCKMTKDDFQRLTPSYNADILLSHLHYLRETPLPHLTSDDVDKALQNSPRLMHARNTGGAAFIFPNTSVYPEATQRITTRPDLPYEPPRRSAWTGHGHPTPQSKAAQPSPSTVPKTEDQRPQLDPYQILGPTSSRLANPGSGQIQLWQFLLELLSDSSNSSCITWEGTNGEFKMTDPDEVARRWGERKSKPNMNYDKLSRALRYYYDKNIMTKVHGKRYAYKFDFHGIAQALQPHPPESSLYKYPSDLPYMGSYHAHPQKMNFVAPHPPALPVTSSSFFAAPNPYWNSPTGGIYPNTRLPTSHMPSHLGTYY
To be noted: protein: recombinant; tags: N-terminal GST; dsDNA, one strand shown. The procedure, abridged: as §1

In another experiment the target is ELF1 (Homo sapiens, UniProt P32519 1-619). To be noted: protein: recombinant; tags: N-terminal GST; dsDNA, one strand shown. The procedure, abridged: as §1
The target of another experiment is T5, EHF (Homo sapiens, UniProt Q9NZC4 1-300).
T5 sequence: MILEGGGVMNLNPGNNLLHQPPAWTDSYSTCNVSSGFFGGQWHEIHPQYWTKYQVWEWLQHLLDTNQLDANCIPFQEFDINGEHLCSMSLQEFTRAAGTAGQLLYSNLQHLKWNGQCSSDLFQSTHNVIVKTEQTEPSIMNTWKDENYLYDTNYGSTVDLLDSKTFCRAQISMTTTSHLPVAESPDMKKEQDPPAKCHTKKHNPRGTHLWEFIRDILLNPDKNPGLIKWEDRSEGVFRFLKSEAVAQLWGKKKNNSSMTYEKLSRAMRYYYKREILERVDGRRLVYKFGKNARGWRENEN
To be noted: protein: recombinant; tags: N-terminal GST; dsDNA, one strand shown. In a few lines: as §1

The next experiment addresses SPI1 (Homo sapiens, UniProt P17947 1-270). To be noted: protein: recombinant; tags: N-terminal GST; dsDNA, one strand shown. The procedure, abridged: as §1
The next experiment has as its target SPIB (Homo sapiens, UniProt Q01892 1-262). To be noted: protein: recombinant; tags: N-terminal GST; dsDNA, one strand shown. The procedure, abridged: as §1
The next experiment has as its target T6, ELK3 (Homo sapiens, UniProt P41970 1-407).
T6 sequence: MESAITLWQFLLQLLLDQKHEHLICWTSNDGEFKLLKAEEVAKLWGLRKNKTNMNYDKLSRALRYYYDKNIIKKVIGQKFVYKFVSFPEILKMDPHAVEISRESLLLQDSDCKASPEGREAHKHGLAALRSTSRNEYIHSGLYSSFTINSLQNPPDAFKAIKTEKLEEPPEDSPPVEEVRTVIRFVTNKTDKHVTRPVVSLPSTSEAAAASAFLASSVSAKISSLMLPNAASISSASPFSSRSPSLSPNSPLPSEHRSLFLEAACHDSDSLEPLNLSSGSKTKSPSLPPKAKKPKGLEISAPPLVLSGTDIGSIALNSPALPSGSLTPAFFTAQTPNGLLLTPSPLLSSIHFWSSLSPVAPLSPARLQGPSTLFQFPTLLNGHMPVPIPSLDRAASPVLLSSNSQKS
To be noted: protein: recombinant; tags: N-terminal GST; dsDNA, one strand shown. In a few lines:
as §1

The next experiment addresses T7, FEV (Homo sapiens, UniProt Q99581 1-238).
T7 sequence: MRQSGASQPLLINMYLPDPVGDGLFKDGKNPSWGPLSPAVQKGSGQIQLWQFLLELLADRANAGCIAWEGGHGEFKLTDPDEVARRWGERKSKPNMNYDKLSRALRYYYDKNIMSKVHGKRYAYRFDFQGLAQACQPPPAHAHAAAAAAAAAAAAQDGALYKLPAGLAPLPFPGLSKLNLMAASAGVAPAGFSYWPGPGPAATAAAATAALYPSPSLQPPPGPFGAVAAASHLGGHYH
To be noted: protein: recombinant; tags: N-terminal GST; dsDNA, one strand shown. In a few lines: as §1

For the next experiment, the target named is ETV5 (Homo sapiens, UniProt P41161 1-510). To be noted: protein: recombinant; tags: N-terminal GST; dsDNA, one strand shown. The procedure, abridged: as §1
In a further experiment the target is HSF1 (Homo sapiens, UniProt Q00613 1-529). To be noted: protein: recombinant; tags: N-terminal GST; chain copies: 3; dsDNA, one strand shown. The procedure, abridged:
as §1

A further experiment concerns the target T8, SPIC (Homo sapiens, UniProt Q8N5J4 1-248).
T8 sequence: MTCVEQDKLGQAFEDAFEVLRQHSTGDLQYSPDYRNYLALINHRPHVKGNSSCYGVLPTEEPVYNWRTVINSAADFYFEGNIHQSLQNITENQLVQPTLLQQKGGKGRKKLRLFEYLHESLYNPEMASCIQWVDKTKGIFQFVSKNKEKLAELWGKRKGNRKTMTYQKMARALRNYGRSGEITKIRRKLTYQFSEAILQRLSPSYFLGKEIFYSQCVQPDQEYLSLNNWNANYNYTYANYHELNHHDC
To be noted: protein: recombinant; tags: N-terminal GST; dsDNA, one strand shown. The procedure, abridged: as §1

The target in a further experiment is ELF4 (Homo sapiens, UniProt Q99607 1-663). To be noted: protein: recombinant; tags: N-terminal GST; dsDNA, one strand shown. The procedure, abridged:
as §1

In the next experiment the target is T9, ELK4 (Homo sapiens, UniProt P28324-2 1-405).
T9 sequence: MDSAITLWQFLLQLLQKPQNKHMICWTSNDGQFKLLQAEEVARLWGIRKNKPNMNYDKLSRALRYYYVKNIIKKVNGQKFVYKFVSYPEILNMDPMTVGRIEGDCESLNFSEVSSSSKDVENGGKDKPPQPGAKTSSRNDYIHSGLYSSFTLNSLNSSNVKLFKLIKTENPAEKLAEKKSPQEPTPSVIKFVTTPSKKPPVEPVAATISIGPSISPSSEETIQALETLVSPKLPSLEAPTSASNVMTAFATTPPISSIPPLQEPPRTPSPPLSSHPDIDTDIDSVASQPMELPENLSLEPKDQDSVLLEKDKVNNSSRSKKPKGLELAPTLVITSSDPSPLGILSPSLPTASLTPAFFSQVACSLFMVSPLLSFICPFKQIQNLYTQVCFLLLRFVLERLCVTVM
To be noted: protein: recombinant; tags: N-terminal GST; dsDNA, one strand shown. The procedure, abridged: as §1

The target of another experiment is T10, ETV2 (Homo sapiens, UniProt O00321 1-342).
T10 sequence: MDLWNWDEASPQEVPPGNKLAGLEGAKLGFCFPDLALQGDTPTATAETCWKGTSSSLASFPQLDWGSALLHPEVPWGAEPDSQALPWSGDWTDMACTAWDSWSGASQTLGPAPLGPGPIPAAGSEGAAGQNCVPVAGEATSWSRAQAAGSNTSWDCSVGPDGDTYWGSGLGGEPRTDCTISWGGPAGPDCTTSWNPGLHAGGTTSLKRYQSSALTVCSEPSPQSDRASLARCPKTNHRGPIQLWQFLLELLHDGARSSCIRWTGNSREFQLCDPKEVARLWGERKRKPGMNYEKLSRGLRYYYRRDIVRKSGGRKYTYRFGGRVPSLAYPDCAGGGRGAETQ
To be noted: protein: recombinant; tags: N-terminal GST; dsDNA, one strand shown. In a few lines:
as §1

The target of the next experiment is T11, ELF3 (Homo sapiens, UniProt P78545 1-371).
T11 sequence: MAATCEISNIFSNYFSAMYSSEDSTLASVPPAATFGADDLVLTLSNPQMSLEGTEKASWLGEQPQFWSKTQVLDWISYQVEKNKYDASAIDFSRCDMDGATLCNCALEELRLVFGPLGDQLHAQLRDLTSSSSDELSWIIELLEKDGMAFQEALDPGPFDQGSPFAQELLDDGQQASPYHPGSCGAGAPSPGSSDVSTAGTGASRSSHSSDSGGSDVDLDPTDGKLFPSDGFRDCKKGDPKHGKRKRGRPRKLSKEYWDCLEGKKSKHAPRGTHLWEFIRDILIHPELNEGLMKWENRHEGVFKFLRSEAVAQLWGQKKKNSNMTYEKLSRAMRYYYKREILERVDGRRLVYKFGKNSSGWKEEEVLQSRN
To be noted: protein: recombinant; tags: N-terminal GST; dsDNA, one strand shown. The procedure, abridged: as §1

The target in the next experiment is CRX (Homo sapiens, UniProt O43186 1-299). To be noted: protein: recombinant; tags: N-terminal GST; dsDNA, one strand shown. The procedure, abridged:
as §1

A further experiment deals with ETV1 (Homo sapiens, UniProt P50549 1-477). To be noted: protein: recombinant; tags: N-terminal GST; dsDNA, one strand shown. In a few lines:
as §1

Sequence of ELF4 (Q99607 whole entry): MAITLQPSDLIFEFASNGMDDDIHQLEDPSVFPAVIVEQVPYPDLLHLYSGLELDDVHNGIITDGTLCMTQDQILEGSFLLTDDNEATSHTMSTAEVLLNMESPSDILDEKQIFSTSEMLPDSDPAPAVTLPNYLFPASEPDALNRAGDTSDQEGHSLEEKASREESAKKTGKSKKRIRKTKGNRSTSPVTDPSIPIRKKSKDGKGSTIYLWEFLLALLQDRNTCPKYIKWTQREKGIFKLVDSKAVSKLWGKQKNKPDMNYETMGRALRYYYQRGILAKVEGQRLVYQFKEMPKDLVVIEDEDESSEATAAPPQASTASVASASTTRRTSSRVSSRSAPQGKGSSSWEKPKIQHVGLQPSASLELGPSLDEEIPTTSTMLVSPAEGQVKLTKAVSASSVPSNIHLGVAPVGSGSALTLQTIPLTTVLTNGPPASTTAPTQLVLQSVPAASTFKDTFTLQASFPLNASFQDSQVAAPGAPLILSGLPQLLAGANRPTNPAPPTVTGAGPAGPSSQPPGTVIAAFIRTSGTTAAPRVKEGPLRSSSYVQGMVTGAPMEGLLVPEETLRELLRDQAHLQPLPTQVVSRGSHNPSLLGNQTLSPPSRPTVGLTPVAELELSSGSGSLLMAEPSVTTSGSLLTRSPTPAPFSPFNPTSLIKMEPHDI
Sequence of CRX (O43186 whole entry): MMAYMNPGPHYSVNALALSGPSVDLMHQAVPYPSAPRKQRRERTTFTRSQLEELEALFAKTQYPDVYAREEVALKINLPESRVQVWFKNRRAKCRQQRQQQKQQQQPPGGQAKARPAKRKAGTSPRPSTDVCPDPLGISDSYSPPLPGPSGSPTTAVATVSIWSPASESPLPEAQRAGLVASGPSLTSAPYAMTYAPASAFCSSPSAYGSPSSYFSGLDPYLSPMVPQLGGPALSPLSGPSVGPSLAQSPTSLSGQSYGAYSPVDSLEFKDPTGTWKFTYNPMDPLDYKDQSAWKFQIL
Sequence of ETV5 (P41161 whole entry): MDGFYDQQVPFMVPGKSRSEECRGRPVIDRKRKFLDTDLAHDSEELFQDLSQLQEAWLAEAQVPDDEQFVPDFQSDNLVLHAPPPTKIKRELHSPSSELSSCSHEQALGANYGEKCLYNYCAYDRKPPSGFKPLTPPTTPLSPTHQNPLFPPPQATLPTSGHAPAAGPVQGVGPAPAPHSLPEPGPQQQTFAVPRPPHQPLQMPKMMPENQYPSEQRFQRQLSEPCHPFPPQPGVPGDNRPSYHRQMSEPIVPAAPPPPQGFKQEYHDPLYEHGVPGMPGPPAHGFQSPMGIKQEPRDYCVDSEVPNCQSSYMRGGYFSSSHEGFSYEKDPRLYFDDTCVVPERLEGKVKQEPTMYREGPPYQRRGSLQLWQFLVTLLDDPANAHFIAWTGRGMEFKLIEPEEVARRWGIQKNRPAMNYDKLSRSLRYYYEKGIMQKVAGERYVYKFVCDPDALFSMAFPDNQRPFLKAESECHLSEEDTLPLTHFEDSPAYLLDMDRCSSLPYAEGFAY
Sequence of ETV1 (P50549 whole entry): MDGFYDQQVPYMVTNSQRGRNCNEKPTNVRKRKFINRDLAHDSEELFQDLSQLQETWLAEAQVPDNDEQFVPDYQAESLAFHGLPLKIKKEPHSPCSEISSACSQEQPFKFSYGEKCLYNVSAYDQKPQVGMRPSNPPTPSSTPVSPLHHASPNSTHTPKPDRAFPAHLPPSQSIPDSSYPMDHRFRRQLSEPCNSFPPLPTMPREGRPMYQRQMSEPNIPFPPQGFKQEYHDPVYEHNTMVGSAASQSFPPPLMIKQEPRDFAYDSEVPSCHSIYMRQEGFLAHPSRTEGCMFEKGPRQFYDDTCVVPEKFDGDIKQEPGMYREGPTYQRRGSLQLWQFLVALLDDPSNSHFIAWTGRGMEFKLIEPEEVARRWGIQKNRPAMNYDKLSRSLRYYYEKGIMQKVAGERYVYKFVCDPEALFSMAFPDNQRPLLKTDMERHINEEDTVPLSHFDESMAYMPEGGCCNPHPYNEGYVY
Sequence of SPIB (Q01892 whole entry): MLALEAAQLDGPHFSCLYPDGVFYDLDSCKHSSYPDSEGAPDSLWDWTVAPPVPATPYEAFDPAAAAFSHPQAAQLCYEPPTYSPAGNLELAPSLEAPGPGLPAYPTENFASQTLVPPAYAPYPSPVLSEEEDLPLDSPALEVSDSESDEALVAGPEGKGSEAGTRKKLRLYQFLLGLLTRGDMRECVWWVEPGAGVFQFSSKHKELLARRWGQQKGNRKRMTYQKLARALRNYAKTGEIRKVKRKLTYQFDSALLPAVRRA
Sequence of ELF1 (P32519 whole entry): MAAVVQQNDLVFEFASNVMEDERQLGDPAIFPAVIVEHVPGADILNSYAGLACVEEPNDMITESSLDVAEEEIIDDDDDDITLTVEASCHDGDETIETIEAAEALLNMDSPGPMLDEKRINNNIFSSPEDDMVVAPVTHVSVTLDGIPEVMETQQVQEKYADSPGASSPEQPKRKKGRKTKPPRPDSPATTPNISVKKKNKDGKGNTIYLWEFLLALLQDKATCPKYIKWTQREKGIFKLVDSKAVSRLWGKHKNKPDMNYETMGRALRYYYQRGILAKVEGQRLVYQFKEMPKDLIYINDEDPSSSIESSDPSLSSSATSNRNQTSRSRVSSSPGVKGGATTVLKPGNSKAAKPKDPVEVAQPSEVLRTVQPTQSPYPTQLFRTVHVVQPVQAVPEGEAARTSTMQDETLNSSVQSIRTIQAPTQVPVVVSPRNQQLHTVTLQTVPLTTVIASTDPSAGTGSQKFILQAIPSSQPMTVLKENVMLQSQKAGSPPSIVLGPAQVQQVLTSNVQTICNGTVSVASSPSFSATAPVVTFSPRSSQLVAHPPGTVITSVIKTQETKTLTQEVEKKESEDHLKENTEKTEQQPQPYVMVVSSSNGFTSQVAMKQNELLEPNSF
Sequence of HSF1 (Q00613 whole entry): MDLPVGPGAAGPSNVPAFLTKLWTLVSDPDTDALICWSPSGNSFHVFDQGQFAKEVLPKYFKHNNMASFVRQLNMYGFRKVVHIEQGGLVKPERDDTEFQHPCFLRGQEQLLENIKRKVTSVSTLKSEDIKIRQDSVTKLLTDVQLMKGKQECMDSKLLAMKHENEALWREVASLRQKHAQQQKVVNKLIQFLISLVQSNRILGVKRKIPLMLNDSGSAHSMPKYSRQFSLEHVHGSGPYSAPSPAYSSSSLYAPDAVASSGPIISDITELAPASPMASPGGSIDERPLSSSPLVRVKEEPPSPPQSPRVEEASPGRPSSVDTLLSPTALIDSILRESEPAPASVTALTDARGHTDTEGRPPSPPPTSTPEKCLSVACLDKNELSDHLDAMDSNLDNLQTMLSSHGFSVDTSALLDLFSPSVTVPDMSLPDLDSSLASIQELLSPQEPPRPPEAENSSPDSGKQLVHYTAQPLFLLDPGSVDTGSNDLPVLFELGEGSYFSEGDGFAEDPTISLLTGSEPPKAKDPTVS

Turning to TATAAG, the binding signal was 1.15 fold enrichment (6-mer frequency, TF over GST control) with FLI1; 1.23 fold enrichment (6-mer frequency, TF over GST control) with ELK1; 1.16 fold enrichment (6-mer frequency, TF over GST control) with GABPA; 1.12 fold enrichment (6-mer frequency, TF over GST control) in the experiment with ERG; 1.17 fold enrichment (6-mer frequency, TF over GST control) with ELF1; 1.1 fold enrichment (6-mer frequency, TF over GST control) with EHF. Besides, the binding signal in the experiment with SPI1 is 1.13 fold enrichment (6-mer frequency, TF over GST control); with SPIB, 1.12 fold enrichment (6-mer frequency, TF over GST control); in the experiment with ELK3, 1.24 fold enrichment (6-mer frequency, TF over GST control); with FEV, 1.05 fold enrichment (6-mer frequency, TF over GST control); in the experiment with ETV5, 1.12 fold enrichment (6-mer frequency, TF over GST control); with HSF1, 1.51 fold enrichment (6-mer frequency, TF over GST control). Besides, the binding signal with SPIC was 1.1 fold enrichment (6-mer frequency, TF over GST control); in the experiment with ELF4, 1.15 fold enrichment (6-mer frequency, TF over GST control); in the experiment with ELK4, 1.08 fold enrichment (6-mer frequency, TF over GST control); in the experiment with ETV2, 1.22 fold enrichment (6-mer frequency, TF over GST control); with ELF3, 1.23 fold enrichment (6-mer frequency, TF over GST control); with CRX it was 2.08 fold enrichment (6-mer frequency, TF over GST control). The binding signal in the experiment with ETV1 is 1.15 fold enrichment (6-mer frequency, TF over GST control).
